{"source": "PubChem BioAssay (NCATS)", "note": "Results filed as inconclusive are left out. Calls of active or inactive are those of the source. The call rests on the fitted dose curve; in most records, active means well fitted inhibition curve with a large enough effect; inconclusive means small, poorly fitted or top-dose-only effect; inactive means flat fitted curve, though single readings scatter. Potency means the concentration at half of the fitted maximal effect.", "data": [{"tested_on": "7G8", "experiment": "qHTS profiling for inhibitors of Plasmodium falciparum proliferation (AID 504749); further: nearly all actives have a fitted effect of over 60% in size", "conditions": "P. falciparum in erythrocytes, SYBR Green DNA, 72 h; series mostly up to 28.7 µM", "procedure,_shortened": "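P. falciparum-infected erythrocytes (0.3% parasitemia, 2.5% hematocrit) incubated with compound 72 h at 37 C, 5% CO2. Parasite DNA detected by SYBR Green after lysis, overnight at room temperature; normalised to 0.29 uM artemisinin and DMSO.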", "values": [{"molecule": "CCOC(=O)Cc1ccc(-c2ccccc2)cc1", "Potency": "inactive"}, {"molecule": "CC(CN(C)C)CN1c2ccccc2Sc2ccc(C(F)(F)F)cc21", "note": "(centres undefined)", "Potency": "10 µM (active)"}, {"molecule": "CNC(=O)[C@H](Cc1c[nH]c2ccccc12)NC(=O)[C@@H](CC(=O)NO)CC(C)C", "Potency": "11.2 µM (active)"}, {"molecule": "O=c1n(CC2CO2)c(=O)n(CC2CO2)c(=O)n1CC1CO1", "note": "(centres undefined)", "Potency": "12.6 µM (active)"}, {"molecule": "CC(=O)c1ccc2c(c1)N(CCCN1CCN(CCO)CC1)c1ccccc1S2", "Potency": "7.08 µM (active)"}, {"molecule": "C[C@H](CCC(=O)O)[C@H]1CC[C@H]2[C@@H]3CC[C@@H]4C[C@H](O)CC[C@]4(C)[C@H]3C[C@H](O)[C@]12C", "Potency": "inactive"}, {"molecule": "CNC(=O)c1c(I)c(C(=O)NCC(=O)Nc2c(I)c(C(=O)O)c(I)c(C(=O)NCCO)c2I)c(I)c(N(C)C(C)=O)c1I", "Potency": "inactive"}, {"molecule": "S=C1SCN(Cc2ccccc2)CN1Cc1ccccc1", "Potency": "inactive"}, {"molecule": "Nc1ccc(N=Nc2ccccc2)c(N)n1", "Potency": "inactive"}, {"molecule": "O=P(O)(O)OP(=O)(O)O", "Potency": "10 µM (active)"}, {"molecule": "OC/C=C/c1ccccc1", "Potency": "inactive"}, {"molecule": "CN(C)CCC=C1c2ccccc2C(C)(C)c2ccccc21", "Potency": "7.94 µM (active)"}, {"molecule": "CN1CCCC(CN2c3ccccc3Sc3ccccc32)C1", "note": "(centres undefined)", "Potency": "11.2 µM (active)"}, {"molecule": "O=C1c2ccccc2C(=O)C1c1ccc(Cl)cc1", "Potency": "inactive"}, {"molecule": "CC(=O)Oc1cccc2c1C(=O)c1c(OC(C)=O)cc(C(=O)O)cc1C2=O", "Potency": "inactive"}, {"molecule": "CC[C@H]1OC(=O)[C@H](C)[C@@H](O[C@H]2C[C@@](C)(OC)[C@@H](O)[C@H](C)O2)C(C)[C@@H](O[C@@H]2O[C@H](C)C[C@H](N(C)C)[C@@H]2O)[C@](C)(OC)C[C@@H](C)C(=O)[C@H](C)[C@@H](O)[C@]1(C)O", "note": "(some centres undefined)", "Potency": "inactive"}, {"molecule": "CCCC(CCC)C(=O)OC1C[C@H]2CC[C@@H](C1)[N+]2(C)C", "note": "(some centres undefined)", "Potency": "11.2 µM (active)"}, {"molecule": "O=C(c1cc2ccccc2o1)N1CCN(Cc2ccccc2)CC1", "Potency": "7.94 µM (active)"}, {"molecule": "CCCCCCCCCCCCCCCCCC[N+](C)(C)CCC[Si](OC)(OC)OC", "Potency": "inactive"}, {"molecule": "CCN(CC)CCC(=O)N1c2ccccc2Sc2ccc(Cl)cc21", "Potency": "8.91 µM (active)"}, {"molecule": "CC(=O)Nc1ccc(NC(=S)NC(=O)c2ccc(C(C)(C)C)cc2)cc1", "Potency": "8.91 µM (active)"}, {"molecule": "CC(=O)Nc1c(I)c(C(=O)O)c(I)c(N(C)C(C)=O)c1I", "Potency": "inactive"}, {"molecule": "c1ccc2c(c1)Sc1ccccc1N2CCN1CCCC1", "Potency": "7.08 µM (active)"}, {"molecule": "CC[C@H]1OC(=O)[C@H](C)[C@@H](O[C@H]2C[C@@](C)(OC)[C@@H](O)[C@H](C)O2)[C@H](C)[C@@H](O[C@@H]2O[C@H](C)C[C@H](N(C)C)[C@H]2O)[C@](C)(O)C[C@@H](C)CN(C)[C@H](C)[C@@H](O)[C@]1(C)O", "Potency": "12.6 µM (active)"}, {"molecule": "CN(C)C(=O)CCSC(SCCC(=O)O)c1cccc(/C=C/c2ccc3ccc(Cl)cc3n2)c1", "note": "(centres undefined)", "Potency": "8.91 µM (active)"}, {"molecule": "CCCCCCCCCCCCCCCCOCCOCCOCCOCCOCCOCCOCCOCCOCCOCCOCCOCCOCCOCCOCCOCCOCCOCCOCCOCCO", "Potency": "5.62 µM (active)"}, {"molecule": "O=C1c2ccccc2CN2C(=O)c3ccccc3CN12", "Potency": "inactive"}, {"molecule": "Cn1c(=O)c2c(ncn2CCOC(=O)C(C)(C)Oc2ccc(Cl)cc2)n(C)c1=O", "Potency": "inactive"}, {"molecule": "CC(C)CCCCCCc1ccc(O)cc1", "Potency": "8.91 µM (active)"}, {"molecule": "N[C@@H](Cc1cc(I)c(Oc2ccc(O)c(I)c2)c(I)c1)C(=O)O", "Potency": "12.6 µM (active)"}, {"molecule": "Cn1c(O)c(N=NC(N)=S)c2ccccc21", "Potency": "12.6 µM (active)"}, {"molecule": "OCc1ccccc1", "Potency": "2.82 µM (active)"}, {"molecule": "COc1ccc2nc(NC(=O)Nc3ccccc3)sc2c1", "Potency": "10 µM (active)"}, {"molecule": "O=C(OCc1ccccc1)c1cccnc1", "Potency": "inactive"}]}]}
